# Measurements: PubChem BioAssay (NCI)
# The panel holds about 83,000 compounds, 20% with a hit somewhere; the sample as a whole holds those more often.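 Method: cells in 96-well plates; compound added at one concentration; 48 h incubation; percent growth measured; values under 10 scored active.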 Values without a mark were called inactive. Activity calls are given as the source filed them.
# What was measured:
# Assay in all cases: NCI-60 one-dose screen, 48 h (100 = growth as untreated, 0 = no growth, -100 = all killed)
# HT29 colon = conditions: 10 µM unless noted
# SNB-75 CNS = conditions: 10 µM unless noted
# SNB-19 CNS = conditions: 10 µM unless noted
# U251 CNS = conditions: 10 µM unless noted
# PC-3 prostate = conditions: 10 µM unless noted
# SK-MEL-5 melanoma = conditions: 10 µM unless noted
# UACC-62 melanoma = conditions: 10 µM unless noted
# LOX IMVI melanoma = conditions: 10 µM unless noted
# SK-MEL-2 melanoma = conditions: 10 µM unless noted
# SK-MEL-28 melanoma = conditions: 10 µM
Compound,growth (HT29 colon),growth (SNB-75 CNS),growth (SNB-19 CNS) [%],growth (U251 CNS),growth (PC-3 prostate),growth (SK-MEL-5 melanoma),growth (UACC-62 melanoma),growth (LOX IMVI melanoma),growth (SK-MEL-2 melanoma),growth (SK-MEL-28 melanoma)
O=C(/C=C/c1cccc(Cl)c1)OCc1ccc2cc1OCC#C/C=C\C#CCO2,89.3%,80.9%,93.9,102%,96.2%,106%,89.2%,88.4%,113%,
COc1ccc2oc(=O)cc(Cn3cc(Cn4cnc5c4c(=O)n(C)c(=O)n5C)nn3)c2c1,99%,93.8%,99.5,101%,102%,98.9%,91.7%,98.2%,106%,105%
COc1cc(C2C3=C(COC3=O)N(CCO)c3cc4c(cc32)OCCO4)cc(OC)c1O (centres undefined),3.06% (active),-17.9% (active),26.8,19.7%,27.2%,12.9%,33.5%,33%,76.5%,
O=C(Nc1ccc(Cl)cc1)N1CCN(c2ccc3nncn3n2)CC1,-28.6% (active),-68.9% (active),80.3,-74.7% (active),16.4%,-98.4% (active),-88.3% (active),,22%,-95.5% (active)
COc1ccccc1N1CCN(C(CNS(=O)(=O)c2ccc(Cl)cc2)c2cccnc2)CC1 (centres undefined),45.3%,91.4%,107,61.7%,48.9%,90.2%,100%,,120%,85.2%
O=C(Nc1ccc(F)cc1F)c1cc(Br)ccc1O,27.8%,-17.9% (active),12.1,3.39% (active),-8.08% (active),,-19.7% (active),17%,-27.5% (active),16.5%
Nc1ccc(-c2nn3c(CCC(=O)c4nc5ncccc5[nH]4)nnc3s2)c(O)c1,103%,70.3%,88.2,103%,82.8%,,92.9%,85.2%,100%,105%
COc1cc(C2C3=C(COC3=O)N(CCO)c3cc4c(cc32)CCC4)cc(OC)c1O (centres undefined),0.722% (active),3.02% (active),31.2,15.3%,31.7%,11.8%,39.8%,28.2%,89%,
O=C(Nc1ccc(F)c(Cl)c1)Nc1ccc(Cl)c(Cl)c1,51.8%,79.7%,92.8,63.4%,77%,59.6%,58.9%,,79.7%,70.1%
CCN1CCN(C(=S)SCC(=O)Nc2nc3ccc(C)cc3s2)CC1,102%,89%,102,110%,88.8%,97.5%,,3.49% (active),105%,108%
CCOC(=O)C1=C(C)c2ccc(OC)c(OC)c2C1,95%,89.9%,104,90.4%,102%,96.3%,98.5%,96.1%,89.5%,
Cc1ccc2nc(NC(=O)CSC(=S)N3CCN(c4ccccc4)CC3)sc2c1,96.6%,97.1%,96.9,86.3%,95.5%,95.4%,,-65% (active),96.1%,107%
